The values that follow come from PubChem BioAssay (Tox21).

Molecules are shown by their SMILES. Results filed as inconclusive are left out. Unmarked numbers belong to inactive results. The source made the active and inactive calls. Unless noted, the call rests on the fitted dose curve; in most records, active means well fitted curve in the direction sought with a large enough effect in the repeat runs; inconclusive means weak or mixed curves; inactive means no such curve, though single readings can be large; an effect the other way counts as inactive or inconclusive.

Test [1] can be described thus: qHTS assay to identify aromatase inhibitors - cell viability counter screen (AID 743084;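 further: cells stimulated with testosterone during compound exposure; nearly all actives have a fitted effect of over 55% in size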). (In general: In qHTS, concentration-response curves come from the screen itself.)
In test [2] the target is Aryl hydrocarbon receptor (Homo sapiens) (UniProt P35869). In words: qHTS assay to identify small molecule that activate the aryl hydrocarbon receptor (AhR) signaling pathway (AID 743085).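 Further: HG2L7.5c1 human HepG2 liver cells with stably integrated DRE-driven firefly reporter; series mostly up to about 70 µM; nearly all actives have a fitted effect of over 15% in size.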 The method, boiled down:
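Steps: seed HepG2-AhR-luc cells; allow 5 h at 37C; pin-transfer test compound or vehicle; incubate 24 h at 37C; add viability dye (30 min, 37C) and read fluorescence; add luciferase substrate (30 min, RT) and read luminescence.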

Test [3] can be described thus: qHTS assay to identify small molecule that activate the aryl hydrocarbon receptor (AhR) signaling pathway - cell viability counter screen (AID 743086).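 Further: HepG2 liver cells carrying the AhR DRE luciferase reporter; series mostly up to about 70 µM; nearly all actives have a fitted effect of over 45% in size.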 The method, boiled down:
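HepG2-AhR-luc (HG2L7.5c1) cells, 4000/well, treated 24 h at 37 C with compound; viability measured as CellTiter-Fluor fluorescence after 30 min in the same wells as the luciferase read.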

Test [4] deals with Peroxisome proliferator-activated receptor gamma (Homo sapiens) (UniProt P37231). In words: qHTS assay to identify small molecule agonists of the peroxisome proliferator-activated receptor gamma (PPARg) signaling pathway (AID 743094; active means well fitted activation curve with a large enough effect in the signal ratio in the repeat runs, not every such curve was filed as active; the % refers to the signal ratio). Put shortly: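 Quantitative HTS agonist mode: stable HEK293H line with UAS-beta-lactamase reporter under PPARg control, 17 h compound exposure at 37C, fluorescence after 1 h FRET substrate loading at room temperature.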
Chain of Peroxisome proliferator-activated receptor gamma (Homo sapiens) (P37231 whole entry, looked up): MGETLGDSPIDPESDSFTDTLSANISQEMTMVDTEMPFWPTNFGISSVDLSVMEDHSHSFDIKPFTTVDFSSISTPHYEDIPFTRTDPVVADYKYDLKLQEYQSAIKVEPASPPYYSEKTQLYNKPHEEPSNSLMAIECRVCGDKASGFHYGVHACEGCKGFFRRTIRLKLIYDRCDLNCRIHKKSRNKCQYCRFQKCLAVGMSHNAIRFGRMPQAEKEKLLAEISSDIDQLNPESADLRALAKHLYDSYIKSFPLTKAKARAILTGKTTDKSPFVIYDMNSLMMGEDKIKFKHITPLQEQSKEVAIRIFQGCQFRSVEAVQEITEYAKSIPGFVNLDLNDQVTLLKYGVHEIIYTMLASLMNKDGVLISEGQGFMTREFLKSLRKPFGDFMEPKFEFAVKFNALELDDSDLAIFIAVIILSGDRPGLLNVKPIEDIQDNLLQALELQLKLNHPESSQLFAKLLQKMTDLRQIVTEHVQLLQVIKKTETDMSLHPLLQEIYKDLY

Test [5] is described as follows: qHTS assay to identify small molecule antagonists of the peroxisome proliferator-activated receptor gamma (PPARg) signaling pathway - cell viability counter screen (AID 743194). Further: nearly all actives have a fitted effect of over 55% in size. Put shortly:
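Cytotoxicity counter screen in PPARg-bla HEK293H cells, same wells as reporter assay. Compounds plus 50 nM rosiglitazone (final) for 17 h at 37 C, then viability read by CellTiter-Glo luminescence.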

Test [6] is described as follows: qHTS assay for small molecule agonists of the antioxidant response element (ARE) signaling pathway (AID 743202; active means well fitted activation curve with a large enough effect in the signal ratio in the repeat runs, not every such curve was filed as active; the % refers to the signal ratio; further: potency means the concentration at half of the fitted maximal effect). The method, boiled down:
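ARE-bla HepG2 cells (beta-lactamase reporter under the antioxidant response element), plated 5 hours, then exposed to compounds 16 hours at 37 C. LiveBLAzer B/G FRET substrate added for 2 hours at room temperature; fluorescence intensity read.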

The nature of test [7]: qHTS assay for small molecule agonists of the antioxidant response element (ARE) signaling pathway - cell viability counter screen (AID 743203; calls by dose curve; further: nearly all actives have a fitted effect of over 55% in size). The method, boiled down:
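Seeded at 2,000 cells/well, ARE-bla HepG2 cells were incubated 5 hrs before compound addition. After 16 hrs of treatment at 37C with 5% CO2, CellTiter-Glo reagent was added and luminescence read 30 min later.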

Test [8] is described as follows: qHTS assay for small molecule activators of the heat shock response signaling pathway - cell viability counter screen (AID 743209). Further: nearly all actives have a fitted effect of over 50% in size. The method, boiled down: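 First, HSE-bla HeLa cells were seeded at 1500 cells/well and kept overnight at 37 C. Next, compounds were pinned in and incubated 5 h. After the FRET substrate step, CellTiter-Glo was added and luminescence read 30 min later.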

Test [9] deals with Peroxisome proliferator-activated receptor gamma (Homo sapiens) (UniProt P37231). In words: qHTS assay to identify small molecule antagonists of the peroxisome proliferator-activated receptor gamma (PPARg) signaling pathway (AID 743191; calls by dose curve; further: series mostly up to about 63 µM; nearly all actives have a fitted effect of over 30% in size). The method, boiled down:
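GeneBLAzer PPARg UAS-bla HEK293H cells, 5 h post-plating, exposed to compounds 17 h at 37C. LiveBLAzer B/G FRET substrate added for 1 h at room temperature; beta-lactamase reporter read by fluorescence intensity.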

Test [10] in a line: qHTS assay for small molecule activators of the heat shock response signaling pathway (AID 743210; active means well fitted activation curve with a large enough effect in the signal ratio in the repeat runs, with a control signal flat, not every such curve was filed as active; the % refers to the signal ratio; further: series mostly up to about 63 µM). Put shortly: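 HSE-bla HeLa cells (beta-lactamase reporter under heat shock response elements), plated overnight, then exposed to compounds 5 h at 37 C; LiveBLAzer B/G FRET substrate added, 2.5 h at room temperature, fluorescence intensity read.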
On the % scale 0 is the no-effect control and ±100 the full control effect.

Chain of Aryl hydrocarbon receptor (Homo sapiens) (P35869 whole entry, looked up): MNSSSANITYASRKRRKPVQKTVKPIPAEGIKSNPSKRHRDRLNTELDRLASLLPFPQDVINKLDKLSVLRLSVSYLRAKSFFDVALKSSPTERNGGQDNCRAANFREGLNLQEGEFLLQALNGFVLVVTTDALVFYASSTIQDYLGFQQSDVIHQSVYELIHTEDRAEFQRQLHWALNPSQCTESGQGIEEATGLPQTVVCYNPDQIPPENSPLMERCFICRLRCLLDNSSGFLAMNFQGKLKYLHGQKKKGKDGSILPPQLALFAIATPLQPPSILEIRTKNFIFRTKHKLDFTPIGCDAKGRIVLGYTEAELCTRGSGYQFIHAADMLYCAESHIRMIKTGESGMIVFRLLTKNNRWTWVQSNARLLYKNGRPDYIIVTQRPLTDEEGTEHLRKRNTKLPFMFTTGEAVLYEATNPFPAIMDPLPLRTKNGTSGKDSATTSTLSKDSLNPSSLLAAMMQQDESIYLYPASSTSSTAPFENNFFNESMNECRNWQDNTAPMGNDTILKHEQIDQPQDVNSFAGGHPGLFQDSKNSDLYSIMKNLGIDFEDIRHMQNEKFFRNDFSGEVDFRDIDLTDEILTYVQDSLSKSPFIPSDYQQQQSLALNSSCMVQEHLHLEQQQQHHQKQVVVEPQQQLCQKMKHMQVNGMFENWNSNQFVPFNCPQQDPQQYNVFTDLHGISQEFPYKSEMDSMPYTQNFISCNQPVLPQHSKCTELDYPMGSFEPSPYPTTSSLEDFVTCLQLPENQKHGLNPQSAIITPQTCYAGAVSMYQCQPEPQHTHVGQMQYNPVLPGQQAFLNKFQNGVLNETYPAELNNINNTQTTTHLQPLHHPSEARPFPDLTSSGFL

In the case of `Nc1nccs1`, the Potency entry in test [1], in test [2], in [3], in test [4], in test [5] and in [6] was “inactive” in each case. In addition, the Potency entry in test [7] and in test [8] was “inactive” each time.

For the compound `OCCSc1ccccc1`, the Potency entry in test [1], in test [2], in [3], in [4], in test [9] and in [6] was “inactive” in each case. Besides, the Potency result in [7], in test [8] and in test [10] was “inactive” each time.

Turning to `CCC(C)(O)CCC=C(C)C` (stereo unspecified), the Potency entry in test [1], in [2], in test [3], in test [4], in [9] and in test [6] was “inactive” throughout. Also, the Potency entry in test [7], in test [8] and in [10] was “inactive” in each case.

As for `Nc1ccc(S(=O)(=O)O)cc1`, the Potency result in [1], in test [2], in [3], in test [4], in test [9] and in test [6] was “inactive” each time. Besides, the Potency result in test [7], in [8] and in test [10] was “inactive” each time.

For the compound `O=C1NCCN1`, the Potency result in [1], in [2], in [3], in test [4], in test [9] and in test [6] was “inactive” in each case. For the same compound, the Potency entry in test [7] and in [8] was “inactive” in each case.

Take `NC(=O)Nc1ccc(Cl)cc1`: the Potency entry in test [1], in [2], in [3], in test [4], in test [9] and in test [6] was “inactive” in each case. In addition, the Potency entry in test [7], in [8] and in test [10] was “inactive” each time.

As for `CC(N)CN` (stereo unspecified), the Potency result in [1], in test [2], in test [3], in test [4], in [5] and in test [6] was “inactive” throughout. Further, the Potency result in test [7] and in test [8] was “inactive” throughout.

As to `CCCCCCCCCCCC[N+](C)(C)CC(=O)[O-]`, the Potency entry in test [1], in test [2], in [3], in test [4], in test [9] and in test [5] was “inactive” each time. For the same compound, in test [10], the Potency entry was “inactive”.

`CC(=O)[C@H]1CC[C@H]2[C@@H]3C=CC4=CC(=O)CC[C@@]4(C)[C@@H]3CC[C@]12C`: the Potency result in test [1], in test [2], in test [3], in [4], in [5] and in [7] was “inactive” in each case. For the same compound, the Potency entry in test [8] and in test [10] was “inactive” each time. Also, the Potency in [6] is 13.3 µM (active).

Regarding `C[Si]1(C)O[Si](C)(C)O[Si](C)(C)O1`, the Potency result in [1], in test [2], in [3], in test [4], in test [9] and in test [7] was “inactive” in each case. Further, the Potency entry in test [10] is “inactive”.

For `CCCCCCCCCCCCCCCCBr`, the Potency entry in test [1], in test [2], in test [3], in test [4], in test [9] and in test [6] was “inactive” each time. For the same compound, the Potency entry in test [7], in [8] and in test [10] was “inactive” throughout.

For `CCCCCCOC(=O)C(C)C`, the Potency result in test [1], in [2], in test [3], in test [4], in test [5] and in test [6] was “inactive” each time. In addition, the Potency result in test [7], in [8] and in [10] was “inactive” in each case.

`C=CC(C)(O)CCCC(C)CCCC(C)CCCC(C)C` (stereo unspecified): the Potency entry in test [1], in test [2], in test [3], in test [4], in test [5] and in test [6] was “inactive” throughout. In addition, the Potency entry in test [7], in test [8] and in test [10] was “inactive” in each case.

With `C=CCOC(=O)/C=C\C(=O)OCC=C`, the Potency entry in test [1], in test [2], in [3], in test [4], in test [5] and in test [7] was “inactive” in each case. Further, the Potency in [6] is 27.8 µM (active).

For `Cc1cnc(C)c(C)n1`, the Potency entry in [1], in test [2], in test [3], in test [4], in test [9] and in test [6] was “inactive” throughout. Besides, the Potency result in test [7], in test [8] and in test [10] was “inactive” throughout.

As to `CC(C)C(OC(=O)c1ccccc1)C(C)(C)COC(=O)c1ccccc1` (stereo unspecified), the Potency entry in test [1], in test [2], in test [3], in [4], in test [5] and in test [6] was “inactive” each time. The Potency entry in test [7], in test [8] and in test [10] was “inactive” each time.

In the case of `CCC(C)(C)C1CCC(O)CC1` (stereo unspecified), the Potency result in [1], in test [2], in [3], in test [4], in test [5] and in test [6] was “inactive” each time. The Potency entry in [7], in test [8] and in test [10] was “inactive” each time.

As to `[O]=[Bi]`, the activity change, negative = cytotoxicity is -5.72% [at 8.47 µM] in test [1] and 0.948% [at 5.95 µM] in test [8]. The activation in test [2] was -0.231% [at 8.47 µM]; in test [4], -4.02% [at 7.08 µM]; in [6] it was -9.19% [at 8.36 µM]. The viability change, negative = cytotoxic in test [3] was -5.07% [at 8.47 µM]; in test [7], -0.248% [at 8.36 µM]. Further, the ratio activity, negative = inhibition in test [9] was 6.53% [at 5.95 µM].

As for `CCCCOC(=O)CCS`, the Potency result in [1], in test [2], in test [3], in [4], in test [5] and in test [6] was “inactive” throughout. For the same compound, the Potency result in test [7], in test [8] and in [10] was “inactive” each time.

On to `Cc1nc2ccccc2s1`, for which the Potency entry in [1], in test [2], in test [3], in [4], in [5] and in test [6] was “inactive” in each case. Moreover, the Potency entry in test [7] and in test [8] was “inactive” each time.

`O=C(CCCCCCCCC#CI)Oc1ccccc1`: the Potency result in [1], in test [2], in test [3], in test [4], in test [5] and in test [6] was “inactive” throughout. For the same compound, the Potency result in [7], in [8] and in [10] was “inactive” in each case.

Turning to `CCN(Cc1cccc(S(=O)(=O)O)c1)c1ccc(C(=C2C=CC(=[N+](CC)Cc3cccc(S(=O)(=O)[O-])c3)C=C2)c2ccccc2)cc1`, the Potency result in test [1], in test [2], in test [3], in test [4], in test [5] and in test [7] was “inactive” in each case. Also, the Potency result in test [8] and in [10] was “inactive” in each case. Besides, in test [6], the Potency is 38.3 µM (active).

`CC(Cl)C(Cl)Cl` (stereo unspecified): the Potency result in test [1], in test [2], in test [3], in [4], in test [5] and in test [6] was “inactive” in each case. Besides, the Potency entry in [7], in test [8] and in test [10] was “inactive” each time.

As for `CC1(C)C2=CCCC(C)(C)[C@]23CC[C@H]1C3`, the Potency entry in test [1], in test [2], in test [3], in [4], in test [9] and in [7] was “inactive” throughout. Moreover, the Potency result in [8] and in [10] was “inactive” in each case.

As to `CCCOC(=O)c1ccc(C(=O)OCCC)nc1`, the Potency entry in test [1], in [2], in test [3], in test [4], in test [9] and in [6] was “inactive” in each case. Besides, the Potency entry in test [7], in test [8] and in test [10] was “inactive” throughout.

On to `O=[N+]([O-])c1cccc(S(=O)(=O)NCCNS(=O)(=O)c2cccc([N+](=O)[O-])c2)c1`, for which the Potency result in test [1], in test [2], in test [3], in test [4], in test [9] and in [7] was “inactive” in each case. In addition, the Potency result in test [8] and in [10] was “inactive” each time.
